Measurements reported in ChEMBL document CHEMBL3988442, “University of Dundee, Small-Polar-MMV Screening Library” (2021).
About 950 (1.4%) of roughly 69,000 compounds showed an effect of 50% or more. The sample holds strong results, similar compounds and a random draw of the others, so the mix is not that of the screen.

Tested on: Mycobacterium tuberculosis
Experiment: Cornell M. t heat shock assay; also: in the data most compounds retested in dose-response had high values
Type: functional, organism-based
Parameters: dose or concentration left out as unconfirmed

Structure (SMILES)	Percent Effect [%]
CO[C@H]1C(=O)N(C)C2(CCNCC2)[C@@H]1C(=O)Nc1ccccc1	47.74
c1ccc(-c2cc(CN3C[C@@H]4CC[C@H](C3)N(CC3CC3)C4)on2)cc1	99.84
Cc1cc(Nc2cnccn2)nc(C2CCCN(CCO)C2)n1 (centres undefined)	103.5
Cc1ccc(N2CCC3(CCN(C(=O)N(C)C)CC3)CC2)nn1.O=C(O)C(F)(F)F	0.5325
CC(C)Cc1nc(CN2CCc3onc(-c4cccc(F)c4)c3C2)no1	52.2
O=C(N[C@H]1COC[C@@H]1N1CCCC1)c1c[nH]nc1C1CCCCC1	69.58
Cc1noc(C)c1CN1CCCC2(CCN(CC3CCCC3)C2)C1.O=C(O)C(F)(F)F (centres undefined)	-3.039
Cc1cc(N2CCC(CO)(CC3CCCCO3)CC2)c2ccccc2n1 (centres undefined)	-3.721
Cc1nn(C(C)C)c(C)c1NC(=O)c1ccccc1	-7.424
Cn1cc(CN2CCC(F)(F)C3(CCN(c4ncccn4)C3)C2)cn1.O=C(O)C(F)(F)F.O=C(O)C(F)(F)F (centres undefined)	-18.65
Cc1nc(C2CCCN2Cc2cc(Cl)c3c(c2)OCCCO3)no1 (centres undefined)	45.55
CCO[C@@H]1CC[C@H]2[C@H]1OCCN2CC1CCOCC1.O=C(O)C(F)(F)F	-50.97
Cc1ccc(C(=O)N2CCC3(CC2)CC(c2cnn(C)c2)CO3)cn1.O=C(O)C(F)(F)F (centres undefined)	-3.038
O=C(CCN1CCCN(c2nccs2)CC1)Nc1ccccc1	-8.927
Cc1nc(C)c2c(n1)CCN(Cc1ccco1)CC2	1.706
CCn1ncc2c1CN(C(=O)Cc1cccs1)CC2COC.O=C(O)C(F)(F)F (centres undefined)	1.467
CN(C)CC(=O)N1CCc2sc(C(=O)N3CCN(C)CC3)cc21	17.23
CNC(=O)CN1CCOCC12CCN(C(=O)c1ccccc1)CC2.O=C(O)C(F)(F)F	-17.78
CCN1c2ccc(-c3cncn3CCCn3ccnc3C)cc2CC1C.Cl (centres undefined)	100.1
Cn1cc(CN2CCCC23CCN(C(=O)c2ccccn2)CC3)cn1.O=C(O)C(F)(F)F	-28.64
CC(=O)N1[C@H](CN(C)C)C[C@@H]2CN(C(=O)c3cnc(C)cn3)CC[C@@H]21.O=C(O)C(F)(F)F	-17.11
Cc1noc(NC(=O)c2ccc(C)c(F)c2)n1	105.5
O=C1CCCC2=C1C(c1ccc(Cl)cc1Cl)Nc1nonc1N2 (centres undefined)	15.96
CCCn1nc(C)c(-c2cncn2CCN(C)C2CCCC2)c1C.Cl	7.382
Cc1nc(CN2CCC3(CCCN(Cc4ccoc4)C3)C2=O)cs1.O=C(O)C(F)(F)F.O=C(O)C(F)(F)F (centres undefined)	-16.93

Structure (SMILES)	Percent Effect [%]
O=C(N1CCCC1)N1Cc2nccn2CC(CN2CCCC2)C1.O=C(O)C(F)(F)F (centres undefined)	-12.61
FC(F)Oc1ccccc1CN1CCCC(c2nccn2CC2CC2)C1 (centres undefined)	23.85
O=C(O)C(F)(F)F.O=C(O)C(F)(F)F.O=C1CO[C@@H]2CN(Cc3ccsc3)C[C@H]2N1Cc1ccncc1	1.203
CC(C)C1Nc2ccccc2C(=O)N1CC(=O)Nc1nc2c(s1)CCC2 (centres undefined)	-0.3209
CCc1[nH]c2c(CNc3cncc(C(=O)N(C)C)n3)cc(C)cc2c1C	-0.9488
CN(CCCc1ccccc1)Cc1nc2c(cnn2C)c(=O)[nH]1	59.96
CC(C)CNc1nc(C(=O)/N=c2\[nH]nc(C(C)(C)C)s2)cs1	29.68
CC(C1CCN(Cc2ccc(OC(F)F)cc2)CC1)N1CCOCC1 (centres undefined)	96.37
COCCn1ccc2ccc(C(=O)O)cc21	-0.8971
COc1ccccc1C(N)CC(C)C (centres undefined)	-0.8675
Cc1nc(CN2C(=O)C[C@H]3[C@H]2CCN3CC2CCOC2)cs1.O=C(O)C(F)(F)F (some centres undefined)	-4.028
Cl.Nc1ncc(-c2csc(NC(=O)C[C@H]3COCCN3)n2)cn1	-19.35
CC(C)NC(=O)N1CCc2ncnc(-c3ccncc3)c2CC1.O=C(O)C(F)(F)F	36.54
Cl.Clc1cccc(N[C@H]2CCCN[C@H]2Cc2ccccc2)c1	104.4
CN1CCN(CC2CN(CC3CC3)Cc3nccn3C2)CC1.O=C(O)C(F)(F)F.O=C(O)C(F)(F)F.O=C(O)C(F)(F)F (centres undefined)	-11.65
Fc1ccc(CN2CCC(F)(F)C3(CCN(c4cnccn4)C3)C2)cc1.O=C(O)C(F)(F)F.O=C(O)C(F)(F)F (centres undefined)	3.728
CN1CCCC(c2cncc(C(=O)NCc3ccccc3Cl)n2)C1.O=CO (centres undefined)	5.616
O=C(O)C(F)(F)F.O=C1COC2(CCN(c3ncccn3)CC2)CN1	-4.23
c1ccc2c(c1)CCN(c1nc(-c3ccncc3)nc3c1CCNC3)C2	105.2
Cc1nn(C)c(C)c1S(=O)(=O)NCCn1ccc(-c2cccs2)n1	-25.61
O=C(O)C(F)(F)F.c1ccc(CN2CCCn3nnc(CNc4ncccn4)c3C2)nc1	11.56
Cl.O=C1CC2(CCCNC2)C(=O)N1Cc1cccc(F)c1 (centres undefined)	-11.34
CC(C)c1nnc(N2C[C@@H]3CC[C@H](C2)N(Cc2ccccc2)C3)s1	34.82
CC/N=c1\nc(NCC)nc2n1C(O)(Nc1cc(C)ccc1C)CS2 (centres undefined)	7.529
CCNc1ccnc(N2Cc3cnc(CC(C)C)nc3C2)n1	35.37

Structure (SMILES)	Percent Effect [%]
COc1ccccc1C1CCN(c2ccc3cc[nH]c3n2)CC1	-1.592
Cc1ccc(CNC2CC3(CCN(CCO)CC3)c3ccccc32)s1.O=C(O)C(F)(F)F.O=C(O)C(F)(F)F (centres undefined)	0.5733
CCC(C)(N)c1nc(C(C)C)cc(=O)[nH]1.Cl (centres undefined)	7.893
O=S(=O)(CCN1CCOC(Cn2cccn2)C1)c1ccccc1 (centres undefined)	6.109
CCN1CCOCC12CCN(c1cnccn1)CC2.O=C(O)C(F)(F)F	-4.677
CC1COC2(CCN(C(=O)Cc3ccncc3)CC2)C1.O=C(O)C(F)(F)F (centres undefined)	19.29
Cc1ccc(CN2C[C@@H]3COC[C@H](NS(C)(=O)=O)[C@@H]3C2)s1.O=C(O)C(F)(F)F	-17.68
NC[C@H]1CC[C@H](C(NC(=O)C2CC2)c2ccccn2)CC1 (some centres undefined)	-11.64
Fc1ccccc1CN(CCCn1ccnc1)CC1CCOC1.O=C(O)CC(O)(CC(=O)O)C(=O)O (centres undefined)	-23.62
CC(=O)Nc1nc(C(=O)NC(C)c2ccc(F)cc2)cs1 (centres undefined)	8.426
CCCNC(=O)Cn1c(-n2nc(C)cc2C)nc(CCC)cc1=O	96.63
Cn1cnc(S(=O)(=O)N2CC3(CCN(CC4CC4)C3)C2)c1.O=C(O)C(F)(F)F.O=C(O)C(F)(F)F	2.143
COCc1nc2cc(NCc3ccc(CO)o3)ccc2o1	-21.34
CCOC(=O)CSc1nnc([C@@H](N)C(C)C)o1.Cl	-3.757
CCCC(O)CN1CCC(=O)N(CCOC)Cc2ccccc21 (centres undefined)	30.93
Oc1cccc(-c2cc(C3CCN(Cc4cncnc4)C3)ccn2)c1 (centres undefined)	20.76
CC(=O)Nc1nc(C(=O)Nc2ccc(N3CCCCC3)nc2)cs1	50.82
O=C(O)C(F)(F)F.O=C(c1cscn1)N1CCC2(CCN(Cc3cccs3)CC2)C1	3.711
COc1ccc(CNC(Cc2ccsc2)c2ncccc2C)cc1OC (centres undefined)	96.19
COc1ccc(C)c(NC(=O)NCc2cccc(N(C)C)n2)c1	29.74
O=C(O)C(F)(F)F.O=C(c1c[nH]cn1)N1CCC(F)(F)C2(CCN(c3ncccn3)C2)C1 (centres undefined)	-10.36
COCCN1CCOCC2(CCCN(Cc3cccc(F)c3)C2)C1.O=C(O)C(F)(F)F.O=C(O)C(F)(F)F (centres undefined)	-14.36
Cc1nc(Nc2nccs2)cc(C2CCCN2C2CCOCC2)n1 (centres undefined)	-17.35
COCCNc1nc(C)nc2c1CCN(C[C@H]1CC[C@@H](N)CC1)CC2	-33.02
CC(=O)Nc1c(C)noc1/C=C\c1ccc(C)c(S(=O)(=O)NC2CC2)c1	14.26

Structure (SMILES)	Percent Effect [%]
O=C(NCc1ccccn1)[C@@H]1COC[C@H]2CN(C3CCC3)C[C@H]21.O=C(O)C(F)(F)F.O=C(O)C(F)(F)F	3.202
c1ccc(CCN2CCCC2c2ccnc(Nc3ncccn3)n2)cc1 (centres undefined)	91.35
CCN1C[C@@H]2CN(C(=O)c3cccn3C)C[C@@H]2C1=O	97.42
Cc1ccc(CNC(C)c2cc(F)ccc2N2CCN(C)CC2)o1 (centres undefined)	-35.24
Cn1cc(CN2CCCC(O)C2)c(-c2ccccc2F)n1 (centres undefined)	14.46
CN(C)S(=O)(=O)NCc1cccnc1Oc1ccccc1F	7.179
O=C(CCc1ccsc1)NCC1CCN(C2CC2)C1 (centres undefined)	-16.29
O=C1CCNc2ccccc2CN1Cc1ccco1	41.47
O=C(Nc1ccccc1)[C@H]1C[C@@H]2CN(S(=O)(=O)c3ccccc3)C[C@H]1O2	3.672
c1ccc(CCN2CCCC2c2cncc(Nc3nncs3)n2)cc1 (centres undefined)	99.24
CN(C)C(=O)N1CCN(Cc2cnn(C)c2)CC2(CNC(=O)C2)C1.O=C(O)C(F)(F)F (centres undefined)	0.6854
CCC1CN(C(=O)c2csc3nc(-c4ccc(Cl)cc4)cn23)CCN1 (centres undefined)	59.48
c1cnnc(NCC2CN(CCN3CCCCC3)CCO2)c1 (centres undefined)	4.077
N#Cc1cc(NC(=O)c2ccsc2)ccc1N1CCC(O)CC1	11.62
Cc1cc(C(=O)NCC2OCCc3cn(CC4CC4)nc32)c(C)[nH]1 (centres undefined)	105.1
CN(C)c1nc(N)nc(CN2CCCC2c2cccs2)n1 (centres undefined)	97.97
CCN(CCNS(=O)(=O)C1CCOCC1)C(=O)OC(C)(C)C	-7.011
Cl.O=C(CCC1CCCC1)N1CCCC(c2ncc3c(n2)CCNC3)C1 (centres undefined)	-5.492
Cc1nc(C2(O)CCCNCC2)sc1CCOc1ccccc1Cl.Cl (centres undefined)	-14.1
Cc1ccc(S(=O)(=O)Nc2ccc(N3CCSCC3)c(C(=O)O)c2)s1	-1.51
COc1cccc(S(=O)(=O)NC(=O)CCC2CCCC2)c1	97.07
Cc1cnn(CC(C)NCc2csc(-c3ccsc3)n2)c1 (centres undefined)	27.16
O=C(Nc1cnccn1)[C@@H]1CC[C@@H]2[C@@H](CCN2Cc2nccs2)O1.O=C(O)C(F)(F)F	0.9525
CCOCC1CN(C(=O)c2cc(C)oc2C)Cc2c1cnn2C.O=C(O)C(F)(F)F (centres undefined)	38.21
